Assay outcomes from PubChem BioAssay.
The list is not random: actives were taken first. Their share in the collection is about 9.2%.
ELG1 genotox – induces genotoxicity in HEK293T cells with luciferase-tagged ELG1. AID 504466. HEK293T ELG1-luciferase reporter, luminescence, 16 h. Potency, µM (titrated, usually from 46 µM), most hits filed as activators. 330,000 compounds, 1.3% hits; further: nearly all actives have a fitted effect of over 60% in size
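Quantitative HTS format in 1536-well plates. HEK293T ELG1-luciferase reporter cells receive test compound and are incubated 16 hr at 37 °C, 5% CO2; ONE-Glo added, 30 min room temperature, then luminescence read.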
SMN2 splice enh – increases expression of the SMN2 splice variant | HEK293 SMN2-luciferase splicing reporter, luminescence, 30-36 h | Potency, µM (titrated, usually from 46.1 µM), most hits filed as activators | 210,000 compounds, 2.8% hits | AID 1458; further: nearly all actives have a fitted effect of over 55% in size
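HEK293 cells carry an SMN2 minigene-luciferase reporter in which exon 7 inclusion puts luciferase in frame. Cells were seeded at 2000 cells/well, attached for 10-12 hours, then exposed to compounds for 30-36 hours at 37C before ONE-Glo luminescence.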
NPC1 promoter act – activators of NPC1 promoter. Huh7 NPC1 promoter luciferase reporter, 24 h. Potency, µM (titrated, usually from 9.22 µM), hits mostly activators. 320,000 compounds, 2.4% hits. AID 485313; further: nearly all actives have a fitted effect of over 60% in size
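Quantitative HTS used a cell-based reporter: Huh7 cells stably bearing the NPC1 promoter upstream of luciferase were treated with compounds for 24 h, and promoter activation was read as luminescence.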
ELG1 repair inh – ELG1-dependent DNA repair inhibition. AID 504467. Potency, µM (titrated, usually from 46.1 µM), usual class: inhibitors. 330,000 compounds, 2.3% hits. HEK293T ELG1-luciferase reporter, luminescence, 16 h; DNA damage induced by 5-fluorouridine; further: nearly all actives have a fitted effect of over 55% in size
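Step one: seed 2,000 cells per well. Step two: pin-transfer compound or DMSO alongside 5-fluorouridine. Step three: incubate 16 hr, 37 °C, 5% CO2. Step four: add ONE-Glo, wait 30 min, read luminescence.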
Rab9 prom act – activates the Rab9 promoter; 320,000 compounds, 2.8% hits; Huh7 Rab9 promoter-luciferase reporter, luminescence, 24 h; Potency, µM (series often up to 9.22 µM), most hits filed as activators; further: nearly all actives have a fitted effect of over 60% in size
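Huh7 cells stably carrying a Rab9 promoter-luciferase reporter, 1500 cells per well in OP-MEM I with 10% FBS, treated with compound 24 hours at 37C. Luciferase activity read by luminescence after 10 minutes with Amplite reagent.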
FLuc counter – counter-screen for miR-21 project: firefly luciferase inhibitors or activators; P08659; purified FLuc, Km substrates, luminescence inhibition; Potency, µM (top dose mostly 57.5 µM), hits mostly inhibitors; 360,000 compounds, 6.9% hits; further: nearly all actives have a fitted effect of over 55% in size
Target sequence (P08659 whole entry, looked up): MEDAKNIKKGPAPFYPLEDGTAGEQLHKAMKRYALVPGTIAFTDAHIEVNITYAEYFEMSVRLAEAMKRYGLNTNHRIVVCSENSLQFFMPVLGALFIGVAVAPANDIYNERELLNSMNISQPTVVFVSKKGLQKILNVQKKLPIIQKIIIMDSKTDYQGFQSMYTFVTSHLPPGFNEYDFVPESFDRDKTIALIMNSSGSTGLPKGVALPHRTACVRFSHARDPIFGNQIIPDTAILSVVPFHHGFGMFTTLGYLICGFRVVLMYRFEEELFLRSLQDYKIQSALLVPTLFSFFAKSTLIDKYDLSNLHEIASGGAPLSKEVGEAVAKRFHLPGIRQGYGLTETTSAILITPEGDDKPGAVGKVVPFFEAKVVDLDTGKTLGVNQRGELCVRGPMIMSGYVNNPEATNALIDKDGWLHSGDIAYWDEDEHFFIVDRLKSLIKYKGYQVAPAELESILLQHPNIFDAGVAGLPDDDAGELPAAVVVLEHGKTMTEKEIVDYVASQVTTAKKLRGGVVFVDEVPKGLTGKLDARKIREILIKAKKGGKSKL
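Purified P. pyralis luciferase, 10 nM final, with Km-level 10 uM D-luciferin and 10 uM ATP in 50 mM Tris acetate pH 7.5, 10 mM Mg acetate, 0.01% Tween-20, 0.05% BSA; 6-point qHTS titration about 60 µM downward; luminescence read.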
Numbers stand for hits; - = inactive; ? = inconclusive; . = no result shown; [ ] = dose if it differs, or a comment. The call rests on the fitted dose curve; in most records, active means well fitted curve in the direction sought with a large enough effect; inconclusive means small, poorly fitted or top-dose-only effect, or another doubt; inactive means no such curve, though single readings can be large; an effect the other way counts as inactive or inconclusive.

SMILES	ELG1 genotox	SMN2 splice enh	NPC1 promoter act	ELG1 repair inh	Rab9 prom act	FLuc counter
CCOC(=O)C1C(=O)C=C(/C=C/c2ccc(N(C)C)cc2)CC1c1ccccc1 (stereo unspecified)	-	-	-	-	-	-
O=C(Nc1ccc2c(c1)CCC2)Nc1ccc2c(c1)OCO2	?	13µM	3.5µM	?	2.2µM	?
COc1cc(C(=O)N(Cc2ccccc2)c2cccc(C)c2)ccc1OC(F)F	-	.	-	-	-	-
Cc1ccc(S(=O)(=O)Nc2nc(C)c(C(=O)Nc3ccccc3)s2)cc1	-	?	-	-	-	-
Cc1cc(C=C2C(=O)c3ccccc3C2=O)c(C)n1C	?	?	-	?	-	3µM
Cc1cccc(/C=N/NC(=O)c2ccc3c(c2)OCCO3)c1O	0.13µM	.	0.89µM	?	0.5µM	0.38µM
COc1cc(-c2nc3ccccn3c2/N=C/c2cccc(OC)c2O)ccc1O	-	-	-	-	-	-
Cc1nc(Nc2ccc(S(N)(=O)=O)cc2)sc1-c1ccccc1	-	.	-	?	-	21µM
Cc1nn(-c2ccccc2)c(C)c1/C=N/NC(=O)c1cc(C2CC2)[nH]n1	?	?	-	-	-	17µM
Cc1ccnc(NC(=O)Nc2ccc3c(c2)OCO3)c1	?	6.3µM	0.63µM	?	0.5µM	1.9µM
Cc1ccc(-n2nc(C)c3c(C(=O)NCc4ccc(F)cc4)cc(C)nc32)cc1	.	.	.	.	.	-
CC(C)c1ccc(C2NC(=O)NC3=C2CCc2ccccc23)cc1 (stereo unspecified)	-	-	-	-	-	-
CCOc1ccc(S(=O)(=O)NCc2ccncc2)cc1NC(=O)c1ccccc1	?	.	-	4.11µM	-	-
O=C(Nc1ccc2c(c1)OCO2)c1ccc(Cl)nc1	?	-	-	?	-	?
CCOc1ccc(NS(=O)(=O)c2ccc(C(=O)NCC(c3ccco3)N3CCCC3)cc2)cc1 (stereo unspecified)	-	.	-	-	-	-
CN1CCN(C(=O)c2ccc3c(c2)N(Cc2c(F)cccc2Cl)C(=O)c2ccccc2S3)CC1	.	-	.	.	.	-
N#Cc1c(/N=C/c2cccs2)sc2c1CCC2	7.08µM	17.8µM	3.16µM	?	2µM	1.51µM
COc1ccc(O)c(-c2cc(-c3cccc(Br)c3)n[nH]2)c1	21µM	-	?	?	?	19µM
COc1cc(-c2cc(C(=O)Nc3ccc(N4CCOCC4)cc3)c3ccccc3n2)cc(OC)c1OC	-	.	-	8.2µM	-	?
C=CCn1c(=NC(=O)c2sc3ccccc3c2Cl)sc2cc(S(N)(=O)=O)ccc21	-	-	-	-	-	-
Cc1ccc(N=Nc2c(O)c3ccccc3[nH]c2=O)c(S(=O)(=O)N(C)C)c1	?	-[9.22 µM]	-	-	-	1.3µM
CCOc1ccc2nc(N3CCC(C(=O)N4CCN(c5ncccn5)CC4)CC3)sc2c1	-	.	?	-	-	12µM
C=CCSC1=NN2CCS(=O)(=O)N=C2S1	-	-	-	-	-	-
Cc1ccc2nc(-c3c[nH]c4ccccc34)c(Nc3ccccc3)n2c1	.	11.2µM	.	.	.	-
O=C(OCC(=O)N1CCc2ccccc2C1)c1cccs1	-	-	-	-	-	11µM
SMILES	ELG1 genotox	SMN2 splice enh	NPC1 promoter act	ELG1 repair inh	Rab9 prom act	FLuc counter
Cc1ccc(OCCn2c(=O)sc3ccccc32)cc1	?	12.6µM	3.55µM	?	?	6.75µM
CC(C)(C)C(=O)Nc1ccccc1C(=O)OCC(=O)c1ccc2c(c1)OCCO2	-	-	-	-	-	6.7µM
CCOc1ccc(NC(=O)Cn2nc(-c3ccncc3)ccc2=O)cc1	.	.	.	.	.	-
O=C1c2cccc(OCC(=O)N3CCCc4ccccc43)c2CCN1Cc1ccc(Br)cc1	-	-	-	18µM	-	-
O=C(CC1C(=O)NCCN1Cc1ccccc1C(F)(F)F)NC1CCC1 (stereo unspecified)	-	.	-	-	-	-
CSc1ccc(NC(=O)Nc2cccn(Cc3ccccc3)c2=O)cc1	-	.	-	-	-	11µM
COc1ccc(/C=N/NC(=O)c2nc(-c3ccccc3)cc(-c3ccccc3)n2)cc1O	-	-	-	6.5µM	-	1.5µM
COc1ccc(-c2cc(=Nc3ccc(C)cc3)c3ccccc3o2)cc1	-	-	-	?	-	-
c1ccc(-c2noc(-c3cccnc3)n2)nc1	5.2µM	11µM	2.8µM	?	2µM	13µM
COc1cc(/C=C/c2nc3ccccc3c(=O)[nH]2)ccc1OC(F)F	-	.	5.01µM	?	?	?
